From the supplement of paper PMC11732987, “Enantioselective OTUD7B fragment discovery through chemoproteomics screening and high-throughput optimisation” (Communications Chemistry, 2025)

How the values were obtained:
Test in all cases: log2 ratio of Biotin-Ahx-Ub-VS probe labelling (fragment/DMSO); higher = less target engagement (more negative = stronger competition), active = hit call of the paper (q ≤ 0.05, log2 ratio ≤ -1)
Details in all cases: compound concentration: 200 uM; treatment time: 3 h
USP34 = USP34 (UniProt Q70CQ2)
Outline: (§1)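 HEK293T lysate, 495 µg per sample in Tris/CHAPS/IGEPAL buffer with protease inhibitors, was treated in triplicate with fragment at 200 µM or vehicle for 3 h and then with Biotin-Ahx-Ub-VS at 0.5 µM final for 1 h. Labelled DUBs were NeutrAvidin-enriched, digested with LysC and trypsin, and run by diaPASEF LC-MS/MS. Spectronaut label-free quantities were global-median-normalised, and values are average log2 fragment/vehicle ratios by unpaired t-test on proteins with ≥2 unique peptides.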

USP36 = target: T1, USP36 (UniProt Q9P275)
T1 sequence (whole entry): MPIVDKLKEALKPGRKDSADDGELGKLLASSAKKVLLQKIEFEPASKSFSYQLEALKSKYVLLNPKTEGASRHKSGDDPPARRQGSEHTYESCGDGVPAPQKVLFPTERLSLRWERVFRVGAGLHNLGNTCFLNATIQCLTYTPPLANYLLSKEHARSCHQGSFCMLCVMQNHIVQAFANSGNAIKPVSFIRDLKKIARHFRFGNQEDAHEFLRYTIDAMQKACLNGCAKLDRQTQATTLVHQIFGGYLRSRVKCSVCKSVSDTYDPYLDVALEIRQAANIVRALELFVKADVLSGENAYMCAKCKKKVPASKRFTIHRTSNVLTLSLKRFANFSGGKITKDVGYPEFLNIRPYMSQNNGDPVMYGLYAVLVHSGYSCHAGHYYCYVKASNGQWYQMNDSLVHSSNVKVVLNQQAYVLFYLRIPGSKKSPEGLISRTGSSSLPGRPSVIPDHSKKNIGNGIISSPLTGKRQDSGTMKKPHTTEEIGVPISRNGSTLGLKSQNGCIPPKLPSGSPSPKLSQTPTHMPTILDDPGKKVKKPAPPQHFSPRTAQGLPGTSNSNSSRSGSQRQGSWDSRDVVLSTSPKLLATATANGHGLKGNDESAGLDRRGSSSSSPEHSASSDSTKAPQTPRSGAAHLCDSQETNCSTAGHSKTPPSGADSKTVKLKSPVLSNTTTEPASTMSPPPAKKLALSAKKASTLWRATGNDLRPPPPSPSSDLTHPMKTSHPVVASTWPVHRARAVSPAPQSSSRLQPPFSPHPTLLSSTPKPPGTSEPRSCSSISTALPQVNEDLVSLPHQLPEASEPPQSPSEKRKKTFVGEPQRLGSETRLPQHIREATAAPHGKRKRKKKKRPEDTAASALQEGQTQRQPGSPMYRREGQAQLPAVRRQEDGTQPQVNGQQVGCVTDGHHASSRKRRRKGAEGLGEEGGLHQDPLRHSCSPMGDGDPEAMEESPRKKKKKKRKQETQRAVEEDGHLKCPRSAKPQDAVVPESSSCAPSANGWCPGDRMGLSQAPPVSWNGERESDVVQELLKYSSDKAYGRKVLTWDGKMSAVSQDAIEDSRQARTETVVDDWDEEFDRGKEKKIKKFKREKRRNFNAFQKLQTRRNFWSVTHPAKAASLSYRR
Outline: as §1

USP38 = target: T2, USP38 (UniProt Q8NB14)
T2 sequence (whole entry): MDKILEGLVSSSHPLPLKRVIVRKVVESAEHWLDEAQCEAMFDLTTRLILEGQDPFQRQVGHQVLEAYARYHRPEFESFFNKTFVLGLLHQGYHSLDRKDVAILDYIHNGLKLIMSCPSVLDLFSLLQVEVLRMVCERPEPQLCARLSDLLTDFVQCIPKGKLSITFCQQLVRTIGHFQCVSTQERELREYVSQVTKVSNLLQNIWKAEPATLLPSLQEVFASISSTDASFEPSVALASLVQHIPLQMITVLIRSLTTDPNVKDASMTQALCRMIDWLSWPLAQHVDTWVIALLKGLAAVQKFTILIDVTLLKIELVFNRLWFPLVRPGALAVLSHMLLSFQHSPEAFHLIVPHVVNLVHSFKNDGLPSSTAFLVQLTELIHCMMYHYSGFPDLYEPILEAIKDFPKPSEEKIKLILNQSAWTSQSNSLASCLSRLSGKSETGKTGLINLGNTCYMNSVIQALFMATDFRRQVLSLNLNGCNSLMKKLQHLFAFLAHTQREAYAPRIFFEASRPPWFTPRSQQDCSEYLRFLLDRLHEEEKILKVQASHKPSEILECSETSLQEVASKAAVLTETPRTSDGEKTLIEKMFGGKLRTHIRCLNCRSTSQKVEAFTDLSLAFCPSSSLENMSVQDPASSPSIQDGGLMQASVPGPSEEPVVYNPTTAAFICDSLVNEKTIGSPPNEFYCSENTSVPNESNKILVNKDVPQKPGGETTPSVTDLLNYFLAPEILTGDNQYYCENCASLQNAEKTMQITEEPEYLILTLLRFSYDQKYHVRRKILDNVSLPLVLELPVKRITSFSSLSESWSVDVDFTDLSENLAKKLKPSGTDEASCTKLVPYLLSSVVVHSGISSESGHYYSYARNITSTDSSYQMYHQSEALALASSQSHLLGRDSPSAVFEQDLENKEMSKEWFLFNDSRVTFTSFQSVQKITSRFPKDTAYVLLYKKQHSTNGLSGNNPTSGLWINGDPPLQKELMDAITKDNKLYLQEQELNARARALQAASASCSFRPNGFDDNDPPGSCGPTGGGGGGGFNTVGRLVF
Outline: as §1

USP39 = target: T3, USP39 (UniProt Q53GS9)
T3 sequence (whole entry): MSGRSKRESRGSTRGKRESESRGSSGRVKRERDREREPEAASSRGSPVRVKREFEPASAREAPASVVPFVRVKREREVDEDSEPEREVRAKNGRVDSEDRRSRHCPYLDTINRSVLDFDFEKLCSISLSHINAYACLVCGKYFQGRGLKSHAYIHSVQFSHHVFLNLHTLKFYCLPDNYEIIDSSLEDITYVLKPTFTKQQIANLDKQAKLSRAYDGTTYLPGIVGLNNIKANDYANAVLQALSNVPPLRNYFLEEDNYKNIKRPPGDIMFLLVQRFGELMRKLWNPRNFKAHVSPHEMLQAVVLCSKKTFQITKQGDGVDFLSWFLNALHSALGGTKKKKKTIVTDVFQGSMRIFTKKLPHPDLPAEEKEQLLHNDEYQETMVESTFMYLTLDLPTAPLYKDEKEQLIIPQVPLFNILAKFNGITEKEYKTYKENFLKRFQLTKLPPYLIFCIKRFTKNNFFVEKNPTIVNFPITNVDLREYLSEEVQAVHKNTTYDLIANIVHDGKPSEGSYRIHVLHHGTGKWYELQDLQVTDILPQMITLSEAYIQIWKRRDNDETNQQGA
Outline: as §1

USP4 = target: T4, USP4 (UniProt Q13107)
T4 sequence (whole entry): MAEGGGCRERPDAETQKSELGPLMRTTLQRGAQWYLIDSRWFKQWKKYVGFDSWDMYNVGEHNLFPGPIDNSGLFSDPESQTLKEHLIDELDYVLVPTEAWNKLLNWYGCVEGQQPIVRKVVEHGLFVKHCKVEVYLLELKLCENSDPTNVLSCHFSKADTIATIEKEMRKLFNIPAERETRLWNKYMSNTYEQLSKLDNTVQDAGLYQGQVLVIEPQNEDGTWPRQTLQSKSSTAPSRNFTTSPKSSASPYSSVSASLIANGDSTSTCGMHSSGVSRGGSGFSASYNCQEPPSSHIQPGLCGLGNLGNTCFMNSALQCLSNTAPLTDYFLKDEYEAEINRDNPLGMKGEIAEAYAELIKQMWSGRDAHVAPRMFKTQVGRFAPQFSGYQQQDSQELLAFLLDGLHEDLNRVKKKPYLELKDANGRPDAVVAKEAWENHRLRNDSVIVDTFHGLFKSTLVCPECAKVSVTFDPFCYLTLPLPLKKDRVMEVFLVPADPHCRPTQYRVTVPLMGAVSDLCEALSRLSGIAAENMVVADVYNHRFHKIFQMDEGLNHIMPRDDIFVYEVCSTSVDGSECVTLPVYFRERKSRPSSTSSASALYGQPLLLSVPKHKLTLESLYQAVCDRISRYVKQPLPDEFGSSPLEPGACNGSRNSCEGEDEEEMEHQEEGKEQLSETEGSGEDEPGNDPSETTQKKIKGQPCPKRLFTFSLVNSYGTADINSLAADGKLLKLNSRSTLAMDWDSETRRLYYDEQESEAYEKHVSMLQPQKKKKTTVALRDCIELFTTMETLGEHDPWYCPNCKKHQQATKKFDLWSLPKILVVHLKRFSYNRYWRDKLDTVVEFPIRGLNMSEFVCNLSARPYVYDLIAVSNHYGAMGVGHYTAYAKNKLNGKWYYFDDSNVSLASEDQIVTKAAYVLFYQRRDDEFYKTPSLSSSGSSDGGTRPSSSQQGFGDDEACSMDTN
Outline: as §1

Measured: log2 ratio of Biotin-Ahx-Ub-VS probe labelling

USP34, sequence (Q70CQ2 whole entry, the tested form may be a part): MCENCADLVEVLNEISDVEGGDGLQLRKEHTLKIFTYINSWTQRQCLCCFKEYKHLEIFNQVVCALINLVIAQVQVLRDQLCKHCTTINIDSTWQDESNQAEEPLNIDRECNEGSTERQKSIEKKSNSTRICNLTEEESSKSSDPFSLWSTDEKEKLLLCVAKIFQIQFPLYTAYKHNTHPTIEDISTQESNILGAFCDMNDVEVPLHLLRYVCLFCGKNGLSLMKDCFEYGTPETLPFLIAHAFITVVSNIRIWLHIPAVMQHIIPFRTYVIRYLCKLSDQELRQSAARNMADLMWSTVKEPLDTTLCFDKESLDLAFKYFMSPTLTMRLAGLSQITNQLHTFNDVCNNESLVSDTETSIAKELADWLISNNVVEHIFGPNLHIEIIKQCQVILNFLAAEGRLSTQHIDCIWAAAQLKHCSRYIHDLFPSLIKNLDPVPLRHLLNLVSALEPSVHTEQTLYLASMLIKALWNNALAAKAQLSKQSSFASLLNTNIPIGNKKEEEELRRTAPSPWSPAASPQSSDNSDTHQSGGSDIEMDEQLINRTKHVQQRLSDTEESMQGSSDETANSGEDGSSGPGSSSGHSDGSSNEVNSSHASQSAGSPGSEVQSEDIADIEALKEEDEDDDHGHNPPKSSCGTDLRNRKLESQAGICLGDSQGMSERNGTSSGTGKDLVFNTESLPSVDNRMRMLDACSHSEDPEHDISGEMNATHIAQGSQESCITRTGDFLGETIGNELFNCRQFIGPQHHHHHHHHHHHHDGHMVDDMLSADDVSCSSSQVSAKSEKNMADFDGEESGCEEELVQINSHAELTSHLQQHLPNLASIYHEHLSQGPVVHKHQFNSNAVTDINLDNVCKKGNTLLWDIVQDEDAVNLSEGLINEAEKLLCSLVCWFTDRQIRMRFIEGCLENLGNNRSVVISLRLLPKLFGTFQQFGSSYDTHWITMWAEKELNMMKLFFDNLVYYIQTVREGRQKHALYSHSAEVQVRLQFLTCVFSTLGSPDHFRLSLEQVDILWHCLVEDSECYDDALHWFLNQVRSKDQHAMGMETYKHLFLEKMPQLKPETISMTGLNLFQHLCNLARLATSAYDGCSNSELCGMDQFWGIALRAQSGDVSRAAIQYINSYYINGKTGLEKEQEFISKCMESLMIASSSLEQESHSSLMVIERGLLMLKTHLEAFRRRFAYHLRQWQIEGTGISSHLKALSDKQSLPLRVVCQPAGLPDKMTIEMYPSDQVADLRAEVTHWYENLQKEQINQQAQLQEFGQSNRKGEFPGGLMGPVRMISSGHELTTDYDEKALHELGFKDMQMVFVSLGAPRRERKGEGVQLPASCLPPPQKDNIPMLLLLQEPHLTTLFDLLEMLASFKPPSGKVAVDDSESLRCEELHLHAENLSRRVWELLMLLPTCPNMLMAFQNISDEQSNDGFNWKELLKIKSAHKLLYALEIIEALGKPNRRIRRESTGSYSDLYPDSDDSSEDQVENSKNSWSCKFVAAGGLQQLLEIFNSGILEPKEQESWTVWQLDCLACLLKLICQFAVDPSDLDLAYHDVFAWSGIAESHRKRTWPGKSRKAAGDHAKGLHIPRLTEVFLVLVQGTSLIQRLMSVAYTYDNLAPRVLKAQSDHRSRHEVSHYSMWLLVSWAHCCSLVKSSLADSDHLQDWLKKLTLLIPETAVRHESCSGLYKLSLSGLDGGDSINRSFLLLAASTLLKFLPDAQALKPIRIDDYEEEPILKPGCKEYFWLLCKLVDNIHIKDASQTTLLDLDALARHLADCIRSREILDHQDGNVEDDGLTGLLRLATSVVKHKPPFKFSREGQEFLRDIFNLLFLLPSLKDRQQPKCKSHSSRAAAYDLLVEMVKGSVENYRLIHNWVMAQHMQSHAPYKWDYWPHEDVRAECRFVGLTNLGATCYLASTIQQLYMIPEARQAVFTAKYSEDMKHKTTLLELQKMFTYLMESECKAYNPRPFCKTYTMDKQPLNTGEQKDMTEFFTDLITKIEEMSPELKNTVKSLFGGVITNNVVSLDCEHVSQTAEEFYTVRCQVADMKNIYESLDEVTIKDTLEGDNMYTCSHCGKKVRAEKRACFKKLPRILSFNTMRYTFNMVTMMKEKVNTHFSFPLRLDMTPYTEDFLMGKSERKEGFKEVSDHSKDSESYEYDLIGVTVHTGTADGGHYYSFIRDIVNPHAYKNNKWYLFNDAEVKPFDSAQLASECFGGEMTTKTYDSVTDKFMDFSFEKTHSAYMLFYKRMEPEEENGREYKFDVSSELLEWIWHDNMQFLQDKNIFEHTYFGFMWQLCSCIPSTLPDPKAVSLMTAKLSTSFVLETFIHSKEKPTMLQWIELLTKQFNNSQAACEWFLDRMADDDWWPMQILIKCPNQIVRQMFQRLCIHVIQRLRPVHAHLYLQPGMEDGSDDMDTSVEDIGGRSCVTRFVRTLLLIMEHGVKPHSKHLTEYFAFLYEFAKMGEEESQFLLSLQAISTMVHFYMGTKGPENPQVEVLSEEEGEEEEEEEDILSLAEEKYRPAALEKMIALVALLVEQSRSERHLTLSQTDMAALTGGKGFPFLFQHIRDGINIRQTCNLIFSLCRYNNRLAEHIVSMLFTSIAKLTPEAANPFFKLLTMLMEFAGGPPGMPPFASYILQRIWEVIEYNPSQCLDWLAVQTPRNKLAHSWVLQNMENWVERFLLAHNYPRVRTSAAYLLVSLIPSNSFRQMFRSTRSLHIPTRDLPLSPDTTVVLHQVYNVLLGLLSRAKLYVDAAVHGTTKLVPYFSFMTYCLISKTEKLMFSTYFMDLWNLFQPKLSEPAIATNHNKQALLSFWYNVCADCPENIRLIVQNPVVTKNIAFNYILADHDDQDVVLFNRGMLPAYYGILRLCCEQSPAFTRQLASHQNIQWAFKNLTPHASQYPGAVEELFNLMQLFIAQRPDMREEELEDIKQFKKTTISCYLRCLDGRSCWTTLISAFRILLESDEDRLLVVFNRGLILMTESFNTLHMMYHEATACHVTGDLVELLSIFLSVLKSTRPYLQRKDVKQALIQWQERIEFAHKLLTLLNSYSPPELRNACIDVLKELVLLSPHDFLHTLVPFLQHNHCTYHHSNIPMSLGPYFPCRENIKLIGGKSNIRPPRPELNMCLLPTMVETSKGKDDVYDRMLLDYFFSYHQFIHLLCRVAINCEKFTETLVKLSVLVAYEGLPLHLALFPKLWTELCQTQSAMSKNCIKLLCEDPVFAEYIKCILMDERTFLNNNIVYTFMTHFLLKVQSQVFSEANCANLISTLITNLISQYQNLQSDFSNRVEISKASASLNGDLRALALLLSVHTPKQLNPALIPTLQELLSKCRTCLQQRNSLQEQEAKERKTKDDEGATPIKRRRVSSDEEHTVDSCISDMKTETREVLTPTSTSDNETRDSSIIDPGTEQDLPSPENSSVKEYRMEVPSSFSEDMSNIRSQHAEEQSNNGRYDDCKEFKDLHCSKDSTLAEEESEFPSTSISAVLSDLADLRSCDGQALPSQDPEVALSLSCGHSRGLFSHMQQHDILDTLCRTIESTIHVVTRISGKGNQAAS

CN(C(=O)CCl)c1nc2ccccc2s1
inactive: USP34 -0.279 | USP36 -0.0441 | USP38 -0.124 | USP39 0.31 | USP4 0.161
